Experimental data as given in PubChem BioAssay (NCI).
About 83,000 compounds went through this panel and 20% of them were active in at least one assay; those are over-represented in the sample as a whole.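 The test compound was applied at a single concentration to cells in 96-well plates for 48 hours, and percent growth was recorded.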 Calls of active or inactive are those of the source. How the source made its calls: active means growth percent below 10; inactive means the rest.

Experiments:
Assay in all cases: NCI-60 one-dose screen, 48 h (100 = growth as untreated, 0 = no growth, -100 = all killed)
Conditions in all cases: 10 µM unless noted
[1] = system: SK-MEL-2 melanoma
[2] = system: EKVX NSCLC
[3] = system: SN12C renal
[4] = system: UO-31 renal
[5] = system: TK-10 renal
[6] = system: A498 renal
[7] = system: CCRF-CEM leukemia
[8] = system: MOLT-4 leukemia
[9] = system: CAKI-1 renal

Measured: growth

Cc1ccc(Nc2ccc(Nc3ccc(C)cc3S(=O)(=O)O)c3c2C(=O)c2ccccc2C3=O)c(S(=O)(=O)O)c1
inactive: [1] 101% | [2] 91.5% | [3] 98.5% | [4] 78.4% | [5] 98.3% | [6] 119% | [7] 95.6% | [8] 116%

CCN1CCN(c2ccc(Nc3cc(-c4cccnc4Nc4c(Cl)c(OC)cc(OC)c4Cl)ncn3)cc2)CC1
inactive: [1] 74.9% | [2] 87.4% | [3] 56.6% | [4] 52.8% | [5] 68.1% | [9] 48.5% | [6] 21.8% | [7] 31.6%
active: [8] 9.51%

CCN(CC)c1ccc(Nc2ccc(CC(=O)c3ccccc3)cc2)cc1
inactive: [1] 81.7% | [2] 76.4% | [3] 95.3% | [4] 71.5% | [5] 107% | [6] 99.7% | [7] 95.9%

CCN(CCO)CC(=O)c1cc(Cl)cc(Cl)c1Cl
inactive: [1] 92.4% | [2] 105% | [3] 100% | [4] 93.5% | [5] 86.7% | [6] 102% | [7] 82.9% | [8] 90.5%

CCn1c(Sc2nnc(NC(=O)CCN3CCCC3)s2)nc2c1c(=O)n(C)c(=O)n2C
inactive: [1] 108% | [2] 99.3% | [3] 96.8% | [4] 88.7% | [5] 104% | [9] 94.6% | [7] 103% | [8] 108%

O=C(/C=C/C12c3ccccc3C(c3ccccc31)C1C(=O)N(c3ccccc3)C(=O)C12)c1ccccc1 (stereo not given)
inactive: [1] 24.5% | [3] 15% | [5] 20.8% | [9] 45.8% | [8] 11%
active: [2] 8.88% | [4] -77.5% | [7] 9.95%

Cc1cc(-c2ccc(N(C)C)cc2)c2sc(=O)[nH]c2n1
inactive: [1] 56% | [2] 77.5% | [3] 76.7% | [4] 55.3% | [5] 97.7% | [9] 46.9% | [7] 60% | [8] 63.2%

CCCCN(CCCC)CCCn1c(=O)c2sc3ncccc3c2n2nnc(-c3ccccc3)c12
inactive: [1] 107% | [3] 99.3% | [4] 48.1% | [5] 118% | [6] 117% | [7] 90.8% | [8] 94.5%
active: [2] -3.24% | [9] -87.9%

CNC(=O)c1c(NC(=O)c2ccc(C(C)(C)C)cc2)sc2c1CCC(=O)C2
active: [1] -2.66% | [3] 7.81% | [4] -95.5% | [9] -14.3% | [7] 1.79% | [8] 2.3%
inactive: [2] 14.6% | [5] 40% | [6] 12.6%

Cc1c(C)c2c(c(C)c1NC(=O)/C=C\C(=O)O)CCC(C)(CCCC(C)CCCC(C)CCCC(C)C)O2 (stereo not given)
inactive: [1] 27% | [2] 74.3% | [3] 50.6% | [4] 37.2% | [5] 43.6% | [9] 46.8% | [7] 13.6% | [8] 33.9%

NS(=O)(=O)Oc1ccc(-c2sc3cc(O)ccc3c2C(=O)c2ccc(OCCN3CCCCC3)cc2)cc1
inactive: [1] 84% | [2] 72.3% | [3] 69.1% | [4] 43.6% | [5] 72.4% | [9] 49.3% | [7] 25.9% | [8] 11%

O=C1Nc2ccccc2/C1=N/N=C/c1c[nH]c2ccccc12
inactive: [1] 55.5% | [2] 21.8% | [3] 73.8% | [4] 26.4% | [5] 78.4% | [9] 17.8% | [7] 83.3% | [8] 71.8%

Cc1cc(N2CCCCC2)nc(N(CCNc2ccnc3cc(Cl)ccc23)Cc2ccccn2)n1
inactive: [1] 79.9% | [2] 53.7% | [3] 62.3% | [4] 23.7% | [5] 83.8% | [9] 54.1% | [6] 37.7% | [7] 31.8%

C=C1C(=O)O[C@H]2[C@H]1CC/C(COC(=O)/C=C\C(=O)NCc1ccc(Cn3c(=O)sn(-c4ccc(Cl)cc4)c3=O)cc1)=C\CC[C@@]1(C)O[C@@H]21
active: [1] -64.7% | [2] -74.8% | [3] -96.1% | [4] -100% | [5] -85.1% | [9] -69.9% | [6] -15.8% | [7] -22.9% | [8] -36.7%

O[C@H]1CO[C@H]2[C@@H]1OC[C@@H]2Oc1ccc(Nc2nc(Nc3ccc(F)c(Cl)c3)ncc2F)cc1Cl
inactive: [1] 113% | [2] 92.2% | [3] 97% | [4] 88% | [5] 105% | [9] 93.5% | [6] 94.4% | [7] 103% | [8] 103%

CC1(C)CC(=O)c2c(ccc(C(=O)C[C@H](N)CO)c2N)O1
inactive: [1] 36.8% | [2] 80% | [3] 32.6% | [4] 43.4% | [5] 79.4% | [9] 20.3% | [7] 17.7% | [8] 38.5%
active: [6] -16.8%

CCOC(=O)c1c(C)nc2c(c1N)/C(=C/c1cc(OC)c(OC)c(OC)c1)C(=O)N2c1ccc(OC)cc1
inactive: [1] 67.1% | [2] 93.2% | [3] 36.2% | [4] 55.7% | [5] 77.4% | [6] 82.2%
active: [7] 8.45%

N=c1ccn2c(n1)OC1C(O)C(CO)OC12 (stereo not given)
inactive: [1] 46.5% | [2] 85.5% | [3] 34.9% | [5] 51.3% | [6] 74.7% | [8] 108%
active: [4] -3.93% | [9] -14.4%

CCN(CC)CCNc1ccc(C)c2sc3cc(C)ccc3c(=O)c12
inactive: [1] 55.7% | [2] 81.3% | [3] 53.8% | [4] 41% | [5] 57.9% | [6] 84.8% | [7] 34%

Cn1ncc2c(Nc3ccc(Br)cc3)nc(Nc3ccc(Br)cc3)nc21
inactive: [1] 47.6% | [2] 41% | [3] 47.1% | [4] 68.3% | [5] 73.1% | [9] 37.7% | [7] 27.8% | [8] 26.7%

[2H]c1nc(Nc2ncc(F)c(-c3cc(F)c4nc(C)n(C(C)C)c4c3)n2)c([2H])c([2H])c1CN1CCN(C([2H])([2H])C([2H])([2H])[2H])CC1
inactive: [1] 50.1% | [2] 51.7% | [3] 54.3% | [4] 23.2% | [5] 21.6% | [6] 44.3% | [7] 35.2% | [8] 21.1%

CCCN1CCN(c2ccc3nc(-c4ccc5nc(-c6ccc(OCC)c(OCC)c6)[nH]c5c4)[nH]c3c2)CC1
active: [1] -73.9% | [2] -3.15% | [3] -37.5% | [5] -0.902% | [9] -18.9% | [7] 5.88% | [8] 3.28%
inactive: [4] 47.2%

CN=C1C=CC(=C(c2ccc(N(C)C)cc2)c2ccc(N(C)C)cc2)C=C1
active: [1] -52.4% | [2] 3.72% | [3] -32.1% | [4] -14.2% | [5] -53% | [9] 9.65% | [6] -27.4% | [7] 3.67% | [8] 3.36%

Cn1nnnc1-c1ccc(N)cc1
inactive: [1] 89% | [2] 93.8% | [3] 110% | [4] 79% | [5] 97.3% | [9] 93.2% | [6] 108% | [7] 100% | [8] 92.5%

Cc1ccccc1NC(=O)CN(C)C
inactive: [1] 84.8% | [2] 108% | [3] 97% | [4] 81.2% | [5] 86.8% | [9] 103% | [6] 83.8% | [7] 107% | [8] 94.2%

N=C(N)c1ccc(-c2ccc(-c3ccc(Cl)cc3Cl)o2)nc1
active: [3] -42.8% | [4] -16.1% | [7] -12.9% | [8] 1.62%
inactive: [1] 103% | [2] 95.4% | [5] 61% | [9] 53.8%

CSc1nc2sc3cc(Cl)ccc3n2c(=N)c1C#N
inactive: [1] 87.3% | [2] 81.9% | [3] 89.5% | [4] 75.2% | [5] 83.8% | [9] 69.9% | [6] 98% | [7] 88.6% | [8] 15.7%

O=C(CC12CC3CC(CC(C3)C1)C2)NCCOCCOCCOCCNC(=O)c1cc2c(o1)C(=O)c1ccccc1C2=O
inactive: [7] 13%
active: [1] -27.6% | [2] -27.1% | [3] -90.7% | [4] -68.5% | [5] -3.88% | [9] -27% | [8] 7.19%

Cl.[Pt].[c-]1ccccc1-c1ccccn1.c1ccc(P(c2ccccc2)C([PH+](c2ccccc2)c2ccccc2)[PH+](c2ccccc2)c2ccccc2)cc1
active: [1] -2.53% | [3] 9.75% | [4] -0.14% | [9] -5.66%
inactive: [2] 10.8% | [5] 21.1% | [7] 14.5% | [8] 13.8%

CCCCCCCCN(CCCCCCCC)C(=N)c1ccnc2ccccc12
active: [1] -44.2% | [2] -63.4% | [3] -57.8% | [4] -89.1% | [5] -16.4% | [9] -86.1% | [6] -95.7% | [7] -42.2% | [8] -41.4%

Cc1nc(Nc2ccccn2)sc1C(=O)/C=C/c1ccc(Br)cc1
inactive: [1] 97.7% | [2] 60.4% | [3] 78.8% | [4] 49.7% | [5] 127% | [9] 53.4% | [7] 31.1%
